What all share (test): DAPPL (digital affinity profiling via proximity ligation, sequencing); 10 mM Tris-HCl pH 7.5, 50 mM NaCl, 1 mM DTT, 4% glycerol, room temperature, 30 min; GST-TFs on glutathione beads, 16-mer random dsDNA library, 0.1% formaldehyde crosslink after washing; high values mean tight binding
One assay concerns the target T1, FEV (Homo sapiens, UniProt Q99581 1-238).
T1 sequence: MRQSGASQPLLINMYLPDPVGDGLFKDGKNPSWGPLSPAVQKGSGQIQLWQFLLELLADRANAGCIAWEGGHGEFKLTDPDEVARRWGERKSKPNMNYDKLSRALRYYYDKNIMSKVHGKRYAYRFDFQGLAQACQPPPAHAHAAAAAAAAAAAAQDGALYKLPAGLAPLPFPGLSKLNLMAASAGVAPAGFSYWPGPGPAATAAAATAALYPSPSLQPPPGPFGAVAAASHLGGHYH
Particulars: protein: recombinant; tags: N-terminal GST; dsDNA, one strand shown. The method in brief:
(§1)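 Yeast served to express human transcription factors as GST fusions, which were then captured on glutathione beads and labelled with DNA barcodes. Pooled with a tag-only sample, they were incubated with 200 nmole of a 16-mer random double-stranded DNA library for 30 min at room temperature in Tris/NaCl/DTT/glycerol buffer, washed, crosslinked with 0.1% formaldehyde, ligated by proximity, amplified by PCR and sequenced. Dividing each hexamer's read frequency for a factor by its frequency for the tag-only sample gives the binding signal.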

The target in the next assay is ETV5 (Homo sapiens, UniProt P41161 1-510). Particulars: protein: recombinant; tags: N-terminal GST; dsDNA, one strand shown. Summed up: as §1
Chain of ETV5 (P41161 whole entry): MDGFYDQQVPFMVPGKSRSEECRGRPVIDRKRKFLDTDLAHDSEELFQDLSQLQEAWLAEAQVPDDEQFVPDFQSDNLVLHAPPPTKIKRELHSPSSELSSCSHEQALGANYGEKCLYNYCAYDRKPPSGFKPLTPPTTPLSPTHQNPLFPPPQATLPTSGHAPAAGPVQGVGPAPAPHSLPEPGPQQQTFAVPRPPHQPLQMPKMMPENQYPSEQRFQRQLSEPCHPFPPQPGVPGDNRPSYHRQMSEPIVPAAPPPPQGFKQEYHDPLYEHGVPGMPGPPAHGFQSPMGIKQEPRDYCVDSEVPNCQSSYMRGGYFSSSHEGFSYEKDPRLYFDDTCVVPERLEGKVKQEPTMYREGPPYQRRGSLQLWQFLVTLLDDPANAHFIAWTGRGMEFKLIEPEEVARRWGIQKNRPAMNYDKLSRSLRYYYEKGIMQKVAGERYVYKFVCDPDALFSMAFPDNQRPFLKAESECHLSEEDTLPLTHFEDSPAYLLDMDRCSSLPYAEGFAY
In the next assay the target is HSF1 (Homo sapiens, UniProt Q00613 1-529). Conditions: protein: recombinant; tags: N-terminal GST; chain copies: 3; dsDNA, one strand shown. Summed up: as §1
Chain of HSF1 (Q00613 whole entry): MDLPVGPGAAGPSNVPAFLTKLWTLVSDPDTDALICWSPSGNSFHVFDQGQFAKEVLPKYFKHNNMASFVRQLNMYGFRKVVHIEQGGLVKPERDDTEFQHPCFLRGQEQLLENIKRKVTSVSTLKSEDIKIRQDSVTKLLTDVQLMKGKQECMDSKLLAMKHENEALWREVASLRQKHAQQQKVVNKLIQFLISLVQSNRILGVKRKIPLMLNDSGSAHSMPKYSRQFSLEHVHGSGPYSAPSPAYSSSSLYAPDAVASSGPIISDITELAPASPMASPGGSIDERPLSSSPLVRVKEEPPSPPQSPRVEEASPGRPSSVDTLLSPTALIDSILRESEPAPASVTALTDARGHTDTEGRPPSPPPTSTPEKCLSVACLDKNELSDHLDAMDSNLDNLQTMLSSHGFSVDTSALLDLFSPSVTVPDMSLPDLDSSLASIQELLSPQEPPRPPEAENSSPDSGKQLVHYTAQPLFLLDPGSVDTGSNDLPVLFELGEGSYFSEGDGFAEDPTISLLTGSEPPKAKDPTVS
The target in a further assay is T2, SPIC (Homo sapiens, UniProt Q8N5J4 1-248).
T2 sequence: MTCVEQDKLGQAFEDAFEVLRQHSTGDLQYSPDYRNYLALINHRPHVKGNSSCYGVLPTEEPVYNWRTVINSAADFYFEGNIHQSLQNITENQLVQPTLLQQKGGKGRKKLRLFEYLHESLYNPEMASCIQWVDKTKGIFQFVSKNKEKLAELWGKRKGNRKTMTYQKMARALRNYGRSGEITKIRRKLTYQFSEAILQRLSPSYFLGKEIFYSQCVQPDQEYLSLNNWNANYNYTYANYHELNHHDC
Particulars: protein: recombinant; tags: N-terminal GST; dsDNA, one strand shown. Summed up:
as §1

For another assay, the target named is ELF4 (Homo sapiens, UniProt Q99607 1-663). Particulars: protein: recombinant; tags: N-terminal GST; dsDNA, one strand shown. Summed up:
as §1

The next assay deals with T3, ELK4 (Homo sapiens, UniProt P28324-2 1-405).
T3 sequence: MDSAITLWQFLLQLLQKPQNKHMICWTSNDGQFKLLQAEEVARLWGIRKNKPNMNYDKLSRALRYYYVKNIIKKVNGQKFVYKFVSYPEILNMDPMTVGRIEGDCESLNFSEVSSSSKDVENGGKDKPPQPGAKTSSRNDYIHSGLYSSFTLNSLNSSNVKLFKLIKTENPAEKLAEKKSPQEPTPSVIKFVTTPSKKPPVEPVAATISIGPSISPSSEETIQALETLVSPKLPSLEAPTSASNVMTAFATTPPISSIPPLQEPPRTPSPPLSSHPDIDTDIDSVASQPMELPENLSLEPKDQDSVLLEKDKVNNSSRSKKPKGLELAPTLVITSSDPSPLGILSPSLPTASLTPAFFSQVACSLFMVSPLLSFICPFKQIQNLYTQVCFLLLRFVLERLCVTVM
Particulars: protein: recombinant; tags: N-terminal GST; dsDNA, one strand shown. The method in brief:
as §1

Another assay addresses T4, ETV2 (Homo sapiens, UniProt O00321 1-342).
T4 sequence: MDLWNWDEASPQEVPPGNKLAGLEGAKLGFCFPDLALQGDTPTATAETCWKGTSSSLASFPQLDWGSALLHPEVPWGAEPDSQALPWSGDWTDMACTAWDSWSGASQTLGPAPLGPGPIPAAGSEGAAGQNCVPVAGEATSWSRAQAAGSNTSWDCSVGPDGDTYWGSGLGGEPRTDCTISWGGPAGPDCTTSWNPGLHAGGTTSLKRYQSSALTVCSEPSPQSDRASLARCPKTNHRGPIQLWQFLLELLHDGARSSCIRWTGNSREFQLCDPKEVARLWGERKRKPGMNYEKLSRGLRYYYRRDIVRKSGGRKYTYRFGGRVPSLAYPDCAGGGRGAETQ
Conditions: protein: recombinant; tags: N-terminal GST; dsDNA, one strand shown. Summed up:
as §1

Another assay has as its target T5, ELF3 (Homo sapiens, UniProt P78545 1-371).
T5 sequence: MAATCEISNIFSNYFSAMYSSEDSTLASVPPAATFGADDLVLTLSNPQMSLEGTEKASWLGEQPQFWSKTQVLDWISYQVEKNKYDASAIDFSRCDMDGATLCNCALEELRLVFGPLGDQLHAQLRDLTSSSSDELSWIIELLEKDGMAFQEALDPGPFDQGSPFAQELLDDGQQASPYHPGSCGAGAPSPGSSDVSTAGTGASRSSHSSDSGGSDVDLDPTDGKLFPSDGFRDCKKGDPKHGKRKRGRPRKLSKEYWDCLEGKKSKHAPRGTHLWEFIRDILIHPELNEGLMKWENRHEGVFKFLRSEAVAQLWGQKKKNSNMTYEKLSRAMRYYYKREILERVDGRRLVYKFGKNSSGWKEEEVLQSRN
Conditions: protein: recombinant; tags: N-terminal GST; dsDNA, one strand shown. The method in brief:
as §1

For another assay, the target named is CRX (Homo sapiens, UniProt O43186 1-299). Particulars: protein: recombinant; tags: N-terminal GST; dsDNA, one strand shown. Summed up:
as §1

For the next assay, the target named is ETV1 (Homo sapiens, UniProt P50549 1-477). Particulars: protein: recombinant; tags: N-terminal GST; dsDNA, one strand shown. Summed up:
as §1

Chain of ELF4 (Q99607 whole entry): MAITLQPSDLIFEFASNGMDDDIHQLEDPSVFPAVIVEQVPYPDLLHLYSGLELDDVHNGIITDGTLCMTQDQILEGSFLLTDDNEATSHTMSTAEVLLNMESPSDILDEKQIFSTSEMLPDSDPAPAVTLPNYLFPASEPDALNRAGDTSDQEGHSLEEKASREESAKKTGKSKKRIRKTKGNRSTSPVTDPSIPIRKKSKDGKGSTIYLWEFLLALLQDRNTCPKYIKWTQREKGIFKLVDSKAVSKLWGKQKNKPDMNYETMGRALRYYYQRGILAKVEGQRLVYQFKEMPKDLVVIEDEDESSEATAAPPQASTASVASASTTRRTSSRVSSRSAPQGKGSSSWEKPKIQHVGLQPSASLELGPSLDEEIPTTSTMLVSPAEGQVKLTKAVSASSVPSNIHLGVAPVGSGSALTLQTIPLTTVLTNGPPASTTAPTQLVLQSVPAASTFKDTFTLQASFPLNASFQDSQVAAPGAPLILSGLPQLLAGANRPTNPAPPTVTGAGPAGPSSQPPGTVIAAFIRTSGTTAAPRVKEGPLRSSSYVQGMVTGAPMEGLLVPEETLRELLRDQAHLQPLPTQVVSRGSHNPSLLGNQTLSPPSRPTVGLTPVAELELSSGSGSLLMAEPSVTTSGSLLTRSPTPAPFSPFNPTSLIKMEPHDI
Chain of CRX (O43186 whole entry): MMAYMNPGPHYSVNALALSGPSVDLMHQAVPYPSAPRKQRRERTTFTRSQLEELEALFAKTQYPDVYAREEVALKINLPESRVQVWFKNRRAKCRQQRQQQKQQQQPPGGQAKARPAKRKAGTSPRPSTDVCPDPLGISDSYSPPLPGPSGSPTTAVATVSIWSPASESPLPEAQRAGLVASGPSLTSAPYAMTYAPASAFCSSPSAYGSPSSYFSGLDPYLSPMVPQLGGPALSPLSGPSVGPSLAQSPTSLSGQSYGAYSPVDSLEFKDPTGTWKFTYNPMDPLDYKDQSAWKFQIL
Chain of ETV1 (P50549 whole entry): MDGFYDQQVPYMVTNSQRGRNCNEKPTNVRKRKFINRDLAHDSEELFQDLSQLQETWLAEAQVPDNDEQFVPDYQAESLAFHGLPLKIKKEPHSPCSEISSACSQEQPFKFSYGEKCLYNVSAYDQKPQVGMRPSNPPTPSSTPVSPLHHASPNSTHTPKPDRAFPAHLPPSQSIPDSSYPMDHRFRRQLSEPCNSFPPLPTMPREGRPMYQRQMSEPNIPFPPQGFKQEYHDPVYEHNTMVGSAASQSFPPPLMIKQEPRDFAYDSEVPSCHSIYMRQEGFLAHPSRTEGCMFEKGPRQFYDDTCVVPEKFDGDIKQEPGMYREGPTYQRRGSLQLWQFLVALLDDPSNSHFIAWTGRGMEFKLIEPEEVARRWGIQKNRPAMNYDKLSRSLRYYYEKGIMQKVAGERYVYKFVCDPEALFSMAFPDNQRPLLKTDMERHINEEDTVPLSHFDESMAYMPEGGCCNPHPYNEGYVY

On to ACCATA, for which the binding signal with FEV was 1.17 fold enrichment (6-mer frequency, TF over GST control); in the assay with ETV5, 1.21 fold enrichment (6-mer frequency, TF over GST control); in the assay with HSF1, 1.08 fold enrichment (6-mer frequency, TF over GST control); in the assay with SPIC it was 1.22 fold enrichment (6-mer frequency, TF over GST control); with ELF4 it was 1.21 fold enrichment (6-mer frequency, TF over GST control); in the assay with ELK4, 1.31 fold enrichment (6-mer frequency, TF over GST control). The binding signal in the assay with ETV2 was 1.17 fold enrichment (6-mer frequency, TF over GST control); with ELF3, 1.14 fold enrichment (6-mer frequency, TF over GST control); in the assay with CRX, 1.14 fold enrichment (6-mer frequency, TF over GST control); with ETV1 it was 1.09 fold enrichment (6-mer frequency, TF over GST control).
As for TTCTGT, the binding signal with FEV was 1.27 fold enrichment (6-mer frequency, TF over GST control); with ETV5, 1.26 fold enrichment (6-mer frequency, TF over GST control); in the assay with HSF1, 1.6 fold enrichment (6-mer frequency, TF over GST control); with SPIC, 1.41 fold enrichment (6-mer frequency, TF over GST control); with ELF4 it was 1.3 fold enrichment (6-mer frequency, TF over GST control); with ELK4 it was 1.5 fold enrichment (6-mer frequency, TF over GST control). Moreover, the binding signal is 1.35 fold enrichment (6-mer frequency, TF over GST control) with ETV2; 1.24 fold enrichment (6-mer frequency, TF over GST control) in the assay with ELF3; 1.31 fold enrichment (6-mer frequency, TF over GST control) with CRX; 1.32 fold enrichment (6-mer frequency, TF over GST control) in the assay with ETV1.
On to GGGTTT, for which the binding signal in the assay with FEV was 1.06 fold enrichment (6-mer frequency, TF over GST control); with ETV5, 1.08 fold enrichment (6-mer frequency, TF over GST control); with HSF1, 1.12 fold enrichment (6-mer frequency, TF over GST control); with SPIC, 1.16 fold enrichment (6-mer frequency, TF over GST control); in the assay with ELF4 it was 1.2 fold enrichment (6-mer frequency, TF over GST control); with ELK4 it was 1.12 fold enrichment (6-mer frequency, TF over GST control). Moreover, the binding signal with ETV2 was 1.33 fold enrichment (6-mer frequency, TF over GST control); with ELF3 it was 1.05 fold enrichment (6-mer frequency, TF over GST control); with CRX it was 1.25 fold enrichment (6-mer frequency, TF over GST control); with ETV1, 1.1 fold enrichment (6-mer frequency, TF over GST control).
With CTAACG, the binding signal was 1.19 fold enrichment (6-mer frequency, TF over GST control) with FEV; 1.19 fold enrichment (6-mer frequency, TF over GST control) in the assay with ETV5; 1.09 fold enrichment (6-mer frequency, TF over GST control) with HSF1; 1.04 fold enrichment (6-mer frequency, TF over GST control) in the assay with SPIC; 1.17 fold enrichment (6-mer frequency, TF over GST control) with ELF4; 1.19 fold enrichment (6-mer frequency, TF over GST control) with ELK4. In addition, the binding signal with ETV2 was 1.01 fold enrichment (6-mer frequency, TF over GST control); with ELF3 it was 1.18 fold enrichment (6-mer frequency, TF over GST control); with CRX, 1.1 fold enrichment (6-mer frequency, TF over GST control); in the assay with ETV1, 1.11 fold enrichment (6-mer frequency, TF over GST control).
Turning to GTTACT, the binding signal was 1.17 fold enrichment (6-mer frequency, TF over GST control) in the assay with FEV; 1.28 fold enrichment (6-mer frequency, TF over GST control) in the assay with ETV5; 1.03 fold enrichment (6-mer frequency, TF over GST control) in the assay with HSF1; 1.31 fold enrichment (6-mer frequency, TF over GST control) with SPIC; 1.18 fold enrichment (6-mer frequency, TF over GST control) with ELF4; 1.09 fold enrichment (6-mer frequency, TF over GST control) with ELK4. Besides, the binding signal with ETV2 is 1.19 fold enrichment (6-mer frequency, TF over GST control); with ELF3 it was 1.4 fold enrichment (6-mer frequency, TF over GST control); with CRX, 1.03 fold enrichment (6-mer frequency, TF over GST control); in the assay with ETV1, 1.17 fold enrichment (6-mer frequency, TF over GST control).
Turning to TCATCA, the binding signal was 1.12 fold enrichment (6-mer frequency, TF over GST control) in the assay with FEV; 1.09 fold enrichment (6-mer frequency, TF over GST control) in the assay with ETV5; 1.06 fold enrichment (6-mer frequency, TF over GST control) with HSF1; 1.16 fold enrichment (6-mer frequency, TF over GST control) in the assay with SPIC; 1.18 fold enrichment (6-mer frequency, TF over GST control) in the assay with ELF4; 1.26 fold enrichment (6-mer frequency, TF over GST control) with ELK4. Moreover, the binding signal in the assay with ETV2 was 1.07 fold enrichment (6-mer frequency, TF over GST control); with ELF3, 1.07 fold enrichment (6-mer frequency, TF over GST control); with CRX, 1.07 fold enrichment (6-mer frequency, TF over GST control); in the assay with ETV1, 1.06 fold enrichment (6-mer frequency, TF over GST control).
In the case of ATCTGA, the binding signal with FEV is 1.1 fold enrichment (6-mer frequency, TF over GST control); with ETV5, 1.07 fold enrichment (6-mer frequency, TF over GST control); in the assay with HSF1 it was 1.16 fold enrichment (6-mer frequency, TF over GST control); with SPIC it was 1.21 fold enrichment (6-mer frequency, TF over GST control); in the assay with ELF4 it was 1.09 fold enrichment (6-mer frequency, TF over GST control); with ELK4, 1.2 fold enrichment (6-mer frequency, TF over GST control). Moreover, the binding signal with ETV2 is 1.01 fold enrichment (6-mer frequency, TF over GST control); in the assay with ELF3, 1.12 fold enrichment (6-mer frequency, TF over GST control); with CRX, 1.4 fold enrichment (6-mer frequency, TF over GST control); with ETV1, 1.24 fold enrichment (6-mer frequency, TF over GST control).

The values are drawn from article PMC7862700, “An all-to-all approach to the identification of sequence-specific readers for epigenetic DNA modifications on cytosine”.
